# PubChem BioAssay (EPA / NIEHS)
# Records with an inconclusive call do not appear. Calls of active or inactive are those of the source. Rule for the calls: active = hit-call score of the fitted dose curve at least 0.9, where 1 is the maximum; inconclusive = response in the unintended direction; inactive = score below 0.9.
# Assay: CCTE_Shafer_MEA_acute_AB: CCTE's Alamar Blue Assay for Cytotoxicity in the Neural Acute Assay, Shafer Lab (AID 2284069);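 note: active compounds lower the viability signal compared with DMSO wells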
# Protocol: CCTE_Shafer_MEA_acute assay is conducted using Axion Biosystems 48 well microelectrode array (MEA) plates and Maestro recording system. Each well of the MEA plate contains a grid of 16 microelectrodes embedded in the culture surface. Electrically active cells, such as neurons, can be cultured over the electrodes, and electrical activity in these cells can be recorded extracellularly. The spontaneous firing of neurons is captured from each electrode on a microsecond timescale providing both temporally and spatially precise data. […] The CCTE_Shafer_MEA_acute assay uses primary cultures of rat cortical neurons. As these cultures mature over time, neural networks develop functional activity and form cohesive networks in which electrical activity can be highly coordinated. Baseline 40-minute recordings are made on days post-plating 13 or 15, followed by a secondary 40-minute recording after chemical exposure.CCTE_Shafer_MEA_acute_AB is a component of the CCTE_Shafer_MEA_acute assay. It measures the resazurin reduction using fluorescence.Data from the assay component CCTE_Shafer_MEA_acute_AB was analyzed into 1 assay endpoint. This assay endpoint, CCTE_Shafer_MEA_acute_AB, was analyzed in the positive analysis fitting direction relative to DMSO as the negative control and baseline of activity. Using a type of viability reporter, loss-of-signal activity can be used to understand cell viability.
# Metabolic activity was determined using the CellTiter Blue (CTB) assay (Promega Cat. #8081), following the manufacturer's instructions with the following modifications. Following the removal of the 50 uL sample for the LDH assay, 450 uL of media was removed from each well and replaced with 200 uL of fresh media containing a 1:6 dilution of CTB reagent for the determination of metabolic activity. Fluorescence was measured in a Fluorostar Optima fluorimeter using an excitation wavelength of 544 nm and an emission wavelength of 590 nm.
Compound,outcome,AC50
Cc1cc2c(cc1C(F)(F)F)N(C(=O)Nc1ccc(Oc3cccnc3C)nc1)CC2,inactive,–
Clc1ccccc1C(c1ccccc1)(c1ccccc1)n1ccnc1,inactive,–
COc1cccc([C@H](O)C2CCN(CCc3ccc(F)cc3)CC2)c1OC,inactive,–
CCCCCCCCCCCCO,inactive,–
CC[C@@H]1C[C@H](N(Cc2cc(C(F)(F)F)cc(C(F)(F)F)c2)C(C)=O)c2cc(C(F)(F)F)ccc2N1C(=O)OC(C)C,inactive,–
O=C1O[C@H]([C@@H](O)CO)C(O)=C1O,inactive,–
Cc1c2ccccc2c(C)c2c1ccc1ccccc12,inactive,–
CC(O)CC(C)(C)O (stereo not drawn),inactive,–
CCN(CC)C(=O)c1cc(S(=O)(=O)Cc2ccccc2)c(N2CCC(c3ccccc3)CC2)cc1N(CC)CCN(C)C,inactive,–
CO[C@H]1/C=C/O[C@@]2(C)Oc3c(C)c(O)c4c(O)c(c(/C=N/N5CCN(C)CC5)c(O)c4c3C2=O)NC(=O)/C(C)=C\C=C\[C@H](C)[C@H](O)[C@@H](C)[C@@H](O)[C@@H](C)[C@H](OC(C)=O)[C@@H]1C,inactive,–
c1ccc2n[nH]nc2c1,inactive,–
CN(C)C(=O)C1(N2CCCCC2)CCN(CC[C@@]2(c3ccc(Cl)c(Cl)c3)CN(C(=O)c3ccccc3)CCO2)CC1,inactive,–
OC12N=C(c3ccccc3)SC1Cc1cc(Cl)ccc12 (stereo not drawn),inactive,–
NCc1cccc(C2CCN(C(=O)c3ccc(C#Cc4ccccc4F)o3)CC2)c1,inactive,–
CC(C)(C)c1cc(/C=C2\SC(N)=NC2=O)cc(C(C)(C)C)c1O,inactive,–
O=C(O)c1ccccc1-n1cc(C(=O)O)c(=O)c2cc(Nc3c(F)cc(F)cc3Cl)c(Cl)cc21,inactive,–
CC1=CC(=O)/C(=C(/C)O)C(=O)O1,inactive,–
C[C@]12CC[C@@H]3c4ccc(O)cc4CC[C@H]3[C@@H]1CC[C@H]2O,inactive,–
CN(C)c1ccc(C(=C2C=CC(=[N+](C)C)C=C2)c2ccc(N(C)C)cc2)cc1,–,11.2 µM (active)
CC(C)(c1cc(Br)c(O)c(Br)c1)c1cc(Br)c(O)c(Br)c1,inactive,–
CCCCCCCCOC(=O)c1cc(O)c(O)c(O)c1,inactive,–
CN(C[C@@H](CC[N+]12CCC(C3CCCCC3)(CC1)CC2)c1ccc(Cl)c(Cl)c1)C(=O)c1cc(C(F)(F)F)cc(C(F)(F)F)c1,–,20 µM (active)
CC(=O)N1CCN(c2ccc(OC[C@H]3CO[C@](Cn4ccnc4)(c4ccc(Cl)cc4Cl)O3)cc2)CC1,inactive,–
COc1cc(C(=O)NC2CCN(C)CC2)ccc1Nc1ncc2c(n1)N(C1CCCC1)CC(F)(F)C(=O)N2C,inactive,–
CN1C(=O)CC[C@H]1c1cccnc1,inactive,–
CC/C(=C(/CC)c1ccc(O)cc1)c1ccc(O)cc1,inactive,–
O=c1[nH]sc2ccccc12,inactive,–
NC(=O)c1nc(-c2cccc(-c3cc(F)ccc3OCC(F)(F)C(F)(F)F)c2)n[nH]1,inactive,–
